Structures are written as SMILES.

Among the data in PubChem BioAssay are composite z-score values, retold here.

Chain of Follistatin (Homo sapiens) (P19883 whole entry, looked up): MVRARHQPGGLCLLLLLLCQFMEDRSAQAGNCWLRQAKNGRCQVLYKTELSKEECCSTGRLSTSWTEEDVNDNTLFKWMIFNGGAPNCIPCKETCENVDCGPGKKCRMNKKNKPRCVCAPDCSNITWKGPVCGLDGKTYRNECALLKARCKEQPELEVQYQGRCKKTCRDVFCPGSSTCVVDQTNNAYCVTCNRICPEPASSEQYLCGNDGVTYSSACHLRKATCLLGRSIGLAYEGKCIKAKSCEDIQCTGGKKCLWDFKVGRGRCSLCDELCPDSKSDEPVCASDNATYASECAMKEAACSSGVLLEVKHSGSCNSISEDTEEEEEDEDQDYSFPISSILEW
Chain of Fibroblast growth factor 2 (Homo sapiens) (P09038 whole entry, looked up): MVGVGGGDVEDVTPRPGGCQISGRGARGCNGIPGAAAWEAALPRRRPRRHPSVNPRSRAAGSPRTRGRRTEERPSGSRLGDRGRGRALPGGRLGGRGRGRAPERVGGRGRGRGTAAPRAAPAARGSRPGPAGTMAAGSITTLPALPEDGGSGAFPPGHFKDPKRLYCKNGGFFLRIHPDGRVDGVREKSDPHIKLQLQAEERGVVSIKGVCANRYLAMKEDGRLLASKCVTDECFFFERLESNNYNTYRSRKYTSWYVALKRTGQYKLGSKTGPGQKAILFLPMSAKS

The first test addresses Follistatin (Homo sapiens) (UniProt P19883). Put plainly: FST protein binding to printed compounds – biochemical, small-molecule microarray, 635/667 nm fluorescence, primary screen (AID 1132). The settings on record: 635 nm fluorescence, higher = more signal.
`CCN1C(=O)[C@H]2[C@H]3[C@H](O)[C@H](O)CC(=NO[C@@H]4O[C@H](CO)[C@@H](O)[C@H](O)[C@H]4O)[C@@H]3CC[C@H]2C1=O` displayed a composite z-score of 0.477.

`COCC1=C2[C@@H](CCc3ccccc3)OB(O)C[C@@H]2n2c(=O)n(-c3ccccc3)c(=O)n2C1` returned a composite z-score of 0.133.

Consider `CN1C(=O)C2C=CC(C(O)c3ccc(Br)cc3)N(N(c3ccccc3)c3ccccc3)C2C1=O` (configuration not stated), for which the composite z-score turned out to be 0.502.

In the case of `CC(CCN1CCCCc2nc(C)c(C)cc21)=NOC(C)CN1CCCCc2nc(C)c(C)cc21` (configuration not stated), the composite z-score was 1.29.

Another test concerns the target Fibroblast growth factor 2 (Homo sapiens) (UniProt P09038). Nature of the test: basic fibroblast growth factor binding to printed compounds – biochemical, small-molecule microarray, 635/667 nm fluorescence, primary screen (AID 1133). The settings on record: FGF2, fluorescence 635/667, higher = more signal.
In the case of `CO[C@@H]1COC(=O)[C@@H]2CCCN2C(=O)[C@@H](C)COC(=O)[C@H](COCc2ccccc2)NC(=O)CC=C[C@H]1C`, the composite z-score was found to be 0.27.

On to `C#CCCCON=C1C[C@@H](O)[C@@H](O)[C@@H]2[C@@H]3C(=O)N([C@@H](C)c4ccccc4)C(=O)[C@@H]3CC[C@H]12`, for which the composite z-score is 0.594.

`COCCCNC(=O)[C@@]1(C)c2ccccc2C(=O)N(Cc2ccc(OC(F)(F)F)cc2)[C@H]1c1ccc(CO)cc1` yielded a composite z-score of -0.553.

As to `C=COC[C@H]1CN2[C@@H](CC[C@@H](C)[C@@H]2c2ccc(Br)cc2)C(=O)O1`, the composite z-score was determined as 0.706.

The compound `CC(CCN1CCCCc2nc(C)c(C)cc21)=NOC(C)CN1CCCc2nc(C)c(C)cc21` (configuration not stated) returned a composite z-score of 0.97.

On to `CC(C)=NOCc1ccc(-c2cc(-c3ccccc3)no2)cc1`, for which the composite z-score was determined as 0.437.

On to `CCc1cc2c(nc1CC)CCN(CCC(C)=NOC[C@@H](O)[C@H]1O[C@@H]3OC(C)(C)O[C@@H]3[C@H]1O)C2`, for which the composite z-score worked out at 0.106.

Regarding `COc1cccc([C@H]2Oc3ccc(OC)cc3C(=NO[C@H](C)c3cn([C@@H]4COC[C@H]4O)nn3)[C@@H]2O)c1`, the composite z-score was -0.805.

`O=C(NN=C1C[C@@H](O)[C@@H](O)[C@@H]2[C@@H]3C(=O)N(c4ccc(F)cc4F)C(=O)[C@@H]3CC[C@@H]12)OCc1ccccc1` yielded a composite z-score of -0.191.

Take `CCOC(=O)[C@H](Cc1ccccc1)NC(=O)CCC1CC(OC(=O)NCc2ccc3c(c2)OCO3)CC2(CCCC(COC(=O)NCc3cccc(C(F)(F)F)c3)O2)O1` (some centres not stated): the composite z-score is 1.01.

With `C[C@@H](c1ccccc1)N1C(=O)[C@H]2[C@H]3[C@H](O)C=CC(=O)[C@@H]3CC[C@H]2C1=O`, the composite z-score worked out at 0.104.

Take `Cc1cc2c(c(=O)o1)[C@H](O)[C@H]1O[C@H]1C2=O`: the composite z-score was found to be 0.126.

In turn, `COc1ccc(COC(=O)NN=C2C[C@@H](O)[C@@H](O)[C@@H]3[C@@H]4C(=O)N(c5ccc(F)cc5F)C(=O)[C@@H]4CC[C@@H]23)cc1` came in with a composite z-score of -0.0007.

As for `CO[C@@H]1COC(=O)CCC[C@@H](C)[C@H](OC)COC(=O)CCC[C@H]1C`, the composite z-score turned out to be 0.685.

`O=C1C[C@@H](O)[C@@H](O)[C@@H]2[C@@H]3C(=O)N(Cc4ccc5c(c4)OCO5)C(=O)[C@@H]3CC[C@@H]12` had a composite z-score of 0.507.

`CC=CC1=C(CO)[C@H](O)[C@H]2O[C@H]2[C@H]1O` had a composite z-score of 1.06.

On to `CC(C)[C@H](NC(=O)OC(C)(C)C)[C@@H](O)CC(=O)OC(C)(C)C`, for which the composite z-score was -0.394.

On to `CO[C@H]1COC(=O)[C@@H]2CCCN2C(=O)CC=C[C@@H](C)[C@H](OC)COC(=O)CC=C[C@@H]1C`, for which the composite z-score is 1.21.

In the case of `COC(=O)[C@H](C)NC(=O)CCC1CC(OC(=O)NCCc2ccc(F)cc2)CC2(CCCC(COC(=O)NCCc3ccc(Cl)cc3)O2)O1` (some centres not stated), the composite z-score was 1.05.

`CC(C)=CCCC(C)=CCON=C1[C@H]2CCn3c(=O)n(C)c(=O)n3[C@H]2[C@H](O)[C@@H]2O[C@H]12`: the composite z-score was found to be 0.896.

`O=C(NN=C1C[C@@H](O)[C@@H](O)[C@@H]2[C@@H]3C(=O)N(c4cccc(Oc5ccccc5)c4)C(=O)[C@@H]3CC[C@@H]12)OCc1ccccc1` had a composite z-score of -0.0953.

On to `CC(=O)OC[C@H]1O[C@H](C#CCCCc2ccccc2)C=C[C@@H]1OC(C)=O`, for which the composite z-score turned out to be 0.83.

For `CC(CCN1CCc2nc(-c3ccccc3)c(-c3ccccc3)cc2C1)=NO[C@H](C)c1cn([C@@H]2COC[C@H]2O)nn1`, the composite z-score worked out at 0.0208.

In turn, `O[C@@H](Cc1ccccc1)[C@H]1C2C=CCCC(c3ccccc3)=C2CN1Cc1cccc(Cl)c1` (some centres not stated) showed a composite z-score of 0.251.

The compound `COc1ccc([Si](C)(C)[C@H]2[C@H](CCO)O[C@@]3(C(=O)N(Cc4cccc(NC(=O)[C@H](C)O)c4)c4ccccc43)[C@@H]2C)cc1` came in with a composite z-score of 0.684.

Turning to `O=C1NC(=O)C2C1C=CC(C(O)Cc1ccccc1)N2Nc1ccccn1` (configuration not stated), the composite z-score came to 0.512.

For the compound `CC(CCC(=O)OC[C@H]1O[C@H](C#Cc2ccccc2)C=C[C@@H]1Oc1ccc(C)cc1)=NOC[C@@H](O)COCc1ccco1`, the composite z-score was -3.21.

Regarding `CC1CC/C=C\[C@H]2OC34C=CCN(Cn5nnc6ccccc65)C(=O)[C@H]3N(CCO)C(=O)[C@@H]4C2C(=O)O1` (some centres not stated), the composite z-score was -1.35.
